# Key:
# Conditions in all cases: concentration: 1 μM, replicates: in singlicate; n = 1
# PIK3CG = tested on: PIK3CG
# PIK4CB = tested on: T1, PIK4CB
# T1 construct: gene PI4KB
# PIKFYVE = tested on: PIKFYVE
# PIM1 = tested on: PIM1
# PIM2 = tested on: PIM2
# PIM3 = tested on: PIM3
# PIP5K1A = tested on: PIP5K1A
# PIP5K1C = tested on: PIP5K1C
# PIP5K2B = tested on: PIP5K2B
# PIP5K2C = tested on: T2, PIP5K2C
# T2 construct: gene PIP4K2C
# PKAC-alpha = tested on: T3, PKAC-alpha
# T3 construct: gene PRKACA
# PKAC-beta = tested on: T4, PKAC-beta
# T4 construct: gene PRKACB
# PKMYT1 = tested on: PKMYT1
# PKN1 = tested on: PKN1
# PKN2 = tested on: PKN2
# PLK1 = tested on: PLK1
# PLK2 = tested on: PLK2
# PLK3 = tested on: PLK3
# PLK4 = tested on: PLK4
# PRKCD = tested on: PRKCD
# 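Also: KINOMEscan kinase panel screen.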
Compound,%Inh (PIK3CG) [%],%Inh (PIK4CB) [%],%Inh (PIKFYVE) [%],%Inh (PIM1) [%],%Inh (PIM2) [%],%Inh (PIM3) [%],%Inh (PIP5K1A) [%],%Inh (PIP5K1C) [%],%Inh (PIP5K2B) [%],%Inh (PIP5K2C) [%],%Inh (PKAC-alpha) [%],%Inh (PKAC-beta) [%],%Inh (PKMYT1) [%],%Inh (PKN1) [%],%Inh (PKN2) [%],%Inh (PLK1) [%],%Inh (PLK2) [%],%Inh (PLK3) [%],%Inh (PLK4) [%],%Inh (PRKCD) [%]
Cc1ccccc1COc1cc(-n2cnc3cc(Cl)ccc32)sc1C(N)=O [GW813349],24,0,0,2,18,0,24,37,0,24,0,21,0,7,0,97,92.4,92.8,2,12
CCn1c(-c2ccoc2)nc2cnccc21 [SB-733887],0,20,3,0,0,36,11,0,0,32,0,0,0,7,0,5,0,0,15,0
CCn1c(-c2nonc2N)nc2ccccc21 [SB-693162/GW549034],0,29,0,0,0,8,23,8,0,0,0,0,0,0,0,62,21,34,30,0
C[C@@H]1CC[C@H](C(=O)NC2CCCCC2)CN1c1cc(-c2ccc3c(N)n[nH]c3c2)nc(N)n1 [GSK2291363],0,0,0,22,0,8,100,53,52,30,32,18,6,0,0,8,0,0,0,8
Fc1cccc(CSc2nnc(-c3ccc4c(c3)CCO4)o2)c1,10,2,7,13,18,9,13,5,34,0,29,0,24,0,0,0,6,11,21,7
CCc1nc(-c2cccc(C)c2)c(-c2ccncc2)s1,0,0,39,17,0,29,0,36,19,25,0,7,8,6,0,0,0,14,0,0
CN1C(=O)C(Nc2ccccc2)=C(c2ccccc2)C1=O [SB-300079],10,0,9,0,0,0,42,23,0,20,2,0,2,0,0,4,12,16,0,7
COc1ccc(-c2coc3ccc(-c4nnc(SCc5cccc(C#N)c5)o4)cc23)cc1,0,29,0,12,20,17,0,0,4,9,11,0,0,32,0,0,11,12,18,12
Cl.NS(=O)(=O)c1cccc(Nc2cc(-c3ccc(F)cc3)n[nH]2)c1 [GW824645],0,26,0,0,8,0,3,59,0,0,7,0,0,0,0,0,20,23,10,5
Nc1ncnc2c1ncn2-c1cccc2ccccc12 [SKF-97184],3,0,40,0,32,0,0,11,0,0,10,0,0,0,0,28,18,9,0,16
O=C1NC(=O)C(c2ccccc2)=C1Nc1cccc(O)c1 [SB-390534],5,22,0,0,0,0,5,0,13,0,0,5,0,0,21,0,20,27,11,5
COc1cccc(-n2cnc3c(N)ncnc32)c1 [SKF-97416],44,41,41,20,14,24,2,13,0,0,11,20,10,0,24,58,43,18,21,6
Nc1nc(N)c2nc(-c3ccccc3)[nH]c2n1 [SKF-12778],8,19,12,0,5,0,0,47,8,35,7,9,2,43,23,0,0,0,0,11
Cc1ccc(Oc2ccc(Nc3ncnc4cc[nH]c34)cc2C)cn1,7,42,1,41,7,36,7,0,0,0,19,0,8,50,0,50,12,11,20,5
COc1ccc(Nc2nccc(N3CCC(NS(=O)(=O)c4ccc(NC(C)=O)cc4)C3)n2)cc1 (stereo not shown) [GSK1379729],11,14,11,0,0,0,0,49,9,62,6,0,12,37,2,12,0,0,8,0
O=C(Nc1n[nH]c2cc(-c3ccccc3F)ccc12)C1CC1 [SB-733371],6,0,10,0,0,0,32,0,24,0,0,20,0,0,14,0,0,3,9,0
O=C(Nc1n[nH]c2nc(-c3ccccc3)c(Cl)cc12)C1CC1 [SB-734909],45,2,0,0,3,1,8,38,13,14,0,0,16,45,0,24,0,13,29,2
CCC(=O)c1c(-c2ccccc2)c2cc(Cl)ccc2c(=O)n1Cc1cc(S(C)(=O)=O)n(CC(N)=O)n1,0,0,17,18,2,9,0,33,8,19,0,0,0,1,8,0,0,0,0,6
CCC(=O)c1c(-c2ccccc2)c2cc(Cl)ccc2c(=O)n1Cc1cc(S(C)(=O)=O)n(CC(F)F)n1,0,0,0,0,0,0,2,9,0,0,0,0,0,0,0,0,24,13,0,9
COc1cc2ncn(-c3cc(OCc4ccc(S(C)(=O)=O)cc4)c(C(N)=O)s3)c2cc1OC [GW869979],26,18,14,0,0,0,0,39,16,0,0,0,0,8,0,98.3,98.9,92.3,3,0

# — paper PMC5540273 (PLoS ONE, 2017)
